Records with an inconclusive call do not appear. Activity calls are given as the source filed them. Calls follow the shape of the dose curve; as a rule, active = well fitted curve in the direction sought with a large enough effect; inconclusive = small, poorly fitted or top-dose-only effect, or another doubt; inactive = no such curve, though single readings can be large; an effect the other way counts as inactive or inconclusive.
Tested on: not listed separately
Test: qHTS for Inhibitors of the Aldehyde Dehydrogenase Family (ALDH1A2, ALDH1A3, ALDH2, ALDH3A1) (AID 2061307); also: nearly all actives have a fitted effect of over 50% in size; as to Potency: test system not described further here; as to activity change, negative = inhibition: % is scaled to controls: 0 for no effect and ±100 for the full control effect
Settings: ALDH inhibition qHTS; series mostly up to 50.3 µM; activity change, negative = inhibition: at the top concentration
Potency is read from the fitted curve at half-maximal effect.

Row | Structure (SMILES) | activity change, negative = inhibition | Potency
1 | CC(=O)SCC(CC(=O)c1ccc(C)cc1)C(=O)O (stereo not given) | -28.5% (inactive) | 
2 | CCCCNc1ccc(C(=O)OCCN(CC)CC)cc1 | 0.0679% (inactive) | 
3 | N#Cc1c(-c2csc(-c3no[n+]([O-])c3C#N)c2)no[n+]1[O-] |  | 6.34 µM (active)
4 | CCOC(=O)c1ccc(O)c2ncc(-c3ccc(C(=N)N)cc3)cc12 | 244% (inactive) | 
5 | N#Cc1ccccc1OC1=NS(=O)(=O)c2ccccc21 | 12.3% (inactive) | 
6 | CC(C)c1ccccc1-c1ncc(F)c(NC(C)(C)c2ccc(-c3cccnc3)cc2)n1 | 9.87% (inactive) | 
7 | CC(=O)NCCC(=O)N[C@@H](CCC(N)=O)C(=O)N[C@@H](CO)C(=O)N[C@@H](CCC(N)=O)C(=O)N[C@@H](CCC(N)=O)C(=O)N[C@H](C(=O)N[C@@H](Cc1ccccc1)C(=O)N[C@]1(C)CCCCCCC=CCCC[C@@](C)(C(=O)N[C@@H](CCC(N)=O)C(=O)N[C@@H](CC(N)=O)C(N)=O)NC(=O)[C@H](CC(C)C)NC(=O)[C@H](CC(C)C)NC(=O)[C@@H](CCCNC(=N)N)NC(=O)[C@H](Cc2c[nH]c3ccccc23)NC(=O)[C@H](CC(C)C)NC(=O)[C@H](CC(N)=O)NC1=O)[C@H](C)O | 579% (inactive) | 
8 | COc1ccc(C2=Nn3c(nnc3-c3cccc(OC)c3OC)SC2)cc1 | -28.6% (inactive) | 
9 | OCc1cccc(-c2noc(-c3ccccc3F)n2)c1 |  | 10.7 µM (active)
10 | FC(F)(F)c1cccc(N2CCN(C(=S)Nc3nccc4cccnc34)CC2)c1 |  | 28.2 µM (active)
11 | O=C(CSc1nnc(-c2cccc(S(=O)(=O)N3CCCC3)c2)n1-c1ccccc1)Nc1ccc(F)cc1 | 1.58% (inactive) | 
12 | COc1ccc(C2=Nn3c(nnc3-c3cc(OC)cc(OC)c3)SC2)cc1 | -3.71% (inactive) | 
13 | COc1ccc(C[C@H](N)C(=O)N[C@H]2[C@@H](O)[C@H](n3cnc4c(N(C)C)ncnc43)O[C@@H]2CO)cc1 | -13% (inactive) | 
14 | O=C(O)c1ccc2c(c1)C(=O)N([C@H](Cc1ccc(F)cc1)C(=O)O)C2=O | -2.97% (inactive) | 
15 | Cn1ncc(-c2nnc(-c3ccccc3)n2CCCn2ccnc2)c1N | -5.96% (inactive) | 
16 | O=C(O)c1ccc(O)c2ncc(N3CCCN(C4CCCC4)CC3)cc12 | -8.34% (inactive) | 
17 | CCOc1cc(CNc2ccc(O)cc2)ccc1OCc1ccc(Cl)cc1 |  | 11.3 µM (active)
18 | O=C(O)c1ccc(S(=O)(=O)N[C@H](Cc2ccccc2)C(=O)O)cc1 | -0.763% (inactive) | 
19 | Cc1ccc(S(=O)(=O)NC(N)=NCCC[C@@H](NC(=O)CNC(=O)c2ccccc2)C(=O)Nc2cc(C(F)(F)F)ccc2Cl)cc1 | -4.09% (inactive) | 
20 | O=C(O)c1cccc(-c2noc(-c3ccccc3F)n2)c1 |  | 0.302 µM (active)

Row | Structure (SMILES) | activity change, negative = inhibition | Potency
21 | C[C@@](Cc1ccccc1)(C(=O)O)N1C(=O)c2ccc(C(=O)O)cc2C1=O | 6.68% (inactive) | 
22 | Cc1ccccc1C[C@H](C(=O)O)N1C(=O)c2ccc(C(=O)O)cc2C1=O | -1.24% (inactive) | 
23 | COc1cc(NS(=O)(=O)c2ccc([N+](=O)[O-])cc2)c2ncccc2c1 |  | 0.712 µM (active)
24 | CCCCN(CCCNC(=S)NCCCc1cnc[nH]1)c1ccc(Br)cn1 |  | 12.6 µM (active)
25 | Cc1ccc(-c2cc(C(=O)N3CCCCC3)c3ccccc3n2)cc1C | -8.25% (inactive) | 
26 | S=C(NCCCc1cnc[nH]1)NCCCN(Cc1ccc(Cl)c(Cl)c1)c1ccccn1 | 256% (inactive) | 
27 | Cc1cccc2c(C(=O)O)cc(Cl)nc12 | 3.58% (inactive) | 
28 | Cc1cc(N2C(=O)c3ccccc3C2=O)n[nH]1 | 13% (inactive) | 
29 | O=C(O)c1ccc(S(=O)(=O)N[C@H](Cc2ccc(C(F)(F)F)cc2)C(=O)O)cc1 | 0.0373% (inactive) | 
30 | Cc1nnc(-c2cnn(C)c2N)n1CCCn1ccnc1 | 2.52% (inactive) | 
31 | COc1cc(F)cc(F)c1[S+](=O)([O-])N1CCN([S+](=O)([O-])c2ccc3c(c2)OCCO3)CC1 | -7.54% (inactive) | 
32 | O=C1c2ccccc2NC(c2ccc(-c3cccc([N+](=O)[O-])c3)o2)N1O (stereo not given) |  | 2.25 µM (active)
33 | Cc1nnc(-c2ccccc2C(C)C)nc1NCc1ccc(-c2cccnc2)cc1 | -15.8% (inactive) | 
34 | N#Cc1ccc(-c2ccc(C3Nc4ccccc4C(=O)N3O)o2)cc1 (stereo not given) |  | 3.18 µM (active)
35 | Fc1cc(Nc2nc(-c3ccncc3)nc3ccccc23)ccc1N1CCCCC1 | 8.6% (inactive) | 
36 | Cc1cc2c(s1)c1cnn(Cc3c(Cl)ccc(C)c3F)c(=O)c1n2C | 3.81% (inactive) | 
37 | O=C(C1CCN(c2nc(-c3ccc(Br)cc3)cs2)CC1)N1CCNCC1 | -28.4% (inactive) | 
38 | COc1ccc(C2Nc3ccccc3C(=O)N2CCO)cc1COc1ccc(NC(C)=O)cc1 (stereo not given) |  | 3.18 µM (active)
39 | CC(=O)N(C(C)=O)n1c(C)nc2sc3c(c2c1=O)CCNC3 | 16.7% (inactive) | 
40 | CCC(=O)C1CCCN(C(=O)CC(c2ccc3c(c2)OCO3)c2c(O)cc(OC)cc2OC)C1 (stereo not given) | -13.4% (inactive) | 

Target: Aldehyde dehydrogenase, mitochondrial (Homo sapiens) (UniProt P05091)
Test: qHTS for Inhibitors of the Aldehyde Dehydrogenase Family (ALDH2) Primary screen (AID 2061308); also: nearly all actives have a fitted effect of over 55% in size;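 as to activity change, negative = inhibition: plate controls were vehicle for no effect and reference inhibitor for full effect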
Settings: ALDH2 enzyme inhibition qHTS, 1536-well; series mostly up to 56 µM; activity change, negative = inhibition: at the top concentration

Row | Structure (SMILES) | activity change, negative = inhibition | Potency
41 | CC(=O)SCC(CC(=O)c1ccc(C)cc1)C(=O)O (stereo not given) | -25.1% (inactive) | 
42 | CCCCNc1ccc(C(=O)OCCN(CC)CC)cc1 | -11.1% (inactive) | 
43 | N#Cc1c(-c2csc(-c3no[n+]([O-])c3C#N)c2)no[n+]1[O-] | -80% (inactive) | 
44 | CCOC(=O)c1ccc(O)c2ncc(-c3ccc(C(=N)N)cc3)cc12 | 0.559% (inactive) | 
45 | N#Cc1ccccc1OC1=NS(=O)(=O)c2ccccc21 | -11.6% (inactive) | 
46 | CC(C)c1ccccc1-c1ncc(F)c(NC(C)(C)c2ccc(-c3cccnc3)cc2)n1 | -15.5% (inactive) | 
47 | CC(=O)NCCC(=O)N[C@@H](CCC(N)=O)C(=O)N[C@@H](CO)C(=O)N[C@@H](CCC(N)=O)C(=O)N[C@@H](CCC(N)=O)C(=O)N[C@H](C(=O)N[C@@H](Cc1ccccc1)C(=O)N[C@]1(C)CCCCCCC=CCCC[C@@](C)(C(=O)N[C@@H](CCC(N)=O)C(=O)N[C@@H](CC(N)=O)C(N)=O)NC(=O)[C@H](CC(C)C)NC(=O)[C@H](CC(C)C)NC(=O)[C@@H](CCCNC(=N)N)NC(=O)[C@H](Cc2c[nH]c3ccccc23)NC(=O)[C@H](CC(C)C)NC(=O)[C@H](CC(N)=O)NC1=O)[C@H](C)O | 0.344% (inactive) | 
48 | COc1ccc(C2=Nn3c(nnc3-c3cccc(OC)c3OC)SC2)cc1 | 1.13% (inactive) | 
49 | OCc1cccc(-c2noc(-c3ccccc3F)n2)c1 | 9.88% (inactive) | 
50 | FC(F)(F)c1cccc(N2CCN(C(=S)Nc3nccc4cccnc34)CC2)c1 |  | 7.94 µM (active)
51 | O=C(CSc1nnc(-c2cccc(S(=O)(=O)N3CCCC3)c2)n1-c1ccccc1)Nc1ccc(F)cc1 | 6.34% (inactive) | 
52 | COc1ccc(C2=Nn3c(nnc3-c3cc(OC)cc(OC)c3)SC2)cc1 | -1.25% (inactive) | 
53 | COc1ccc(C[C@H](N)C(=O)N[C@H]2[C@@H](O)[C@H](n3cnc4c(N(C)C)ncnc43)O[C@@H]2CO)cc1 | -21.9% (inactive) | 
54 | O=C(O)c1ccc2c(c1)C(=O)N([C@H](Cc1ccc(F)cc1)C(=O)O)C2=O | -15.4% (inactive) | 
55 | Cn1ncc(-c2nnc(-c3ccccc3)n2CCCn2ccnc2)c1N | 8.4% (inactive) | 
56 | O=C(O)c1ccc(O)c2ncc(N3CCCN(C4CCCC4)CC3)cc12 | 1.92% (inactive) | 
57 | CCOc1cc(CNc2ccc(O)cc2)ccc1OCc1ccc(Cl)cc1 |  | 3.16 µM (active)
58 | O=C(O)c1ccc(S(=O)(=O)N[C@H](Cc2ccccc2)C(=O)O)cc1 | -4.36% (inactive) | 
59 | Cc1ccc(S(=O)(=O)NC(N)=NCCC[C@@H](NC(=O)CNC(=O)c2ccccc2)C(=O)Nc2cc(C(F)(F)F)ccc2Cl)cc1 | 2.7% (inactive) | 
60 | O=C(O)c1cccc(-c2noc(-c3ccccc3F)n2)c1 |  | inactive

Row | Structure (SMILES) | activity change, negative = inhibition | Potency
61 | C[C@@](Cc1ccccc1)(C(=O)O)N1C(=O)c2ccc(C(=O)O)cc2C1=O | -1.21% (inactive) | 
62 | Cc1ccccc1C[C@H](C(=O)O)N1C(=O)c2ccc(C(=O)O)cc2C1=O | -1.12% (inactive) | 
63 | COc1cc(NS(=O)(=O)c2ccc([N+](=O)[O-])cc2)c2ncccc2c1 |  | 20 µM (active)
64 | CCCCN(CCCNC(=S)NCCCc1cnc[nH]1)c1ccc(Br)cn1 | 6.36% (inactive) | 
65 | Cc1ccc(-c2cc(C(=O)N3CCCCC3)c3ccccc3n2)cc1C | -6.43% (inactive) | 
66 | S=C(NCCCc1cnc[nH]1)NCCCN(Cc1ccc(Cl)c(Cl)c1)c1ccccn1 | 6.52% (inactive) | 
67 | Cc1cccc2c(C(=O)O)cc(Cl)nc12 | -3.09% (inactive) | 
68 | Cc1cc(N2C(=O)c3ccccc3C2=O)n[nH]1 | -3.13% (inactive) | 
69 | O=C(O)c1ccc(S(=O)(=O)N[C@H](Cc2ccc(C(F)(F)F)cc2)C(=O)O)cc1 | -7.51% (inactive) | 
70 | Cc1nnc(-c2cnn(C)c2N)n1CCCn1ccnc1 | -12.7% (inactive) | 
71 | COc1cc(F)cc(F)c1[S+](=O)([O-])N1CCN([S+](=O)([O-])c2ccc3c(c2)OCCO3)CC1 | -2.61% (inactive) | 
72 | O=C1c2ccccc2NC(c2ccc(-c3cccc([N+](=O)[O-])c3)o2)N1O (stereo not given) |  | 10 µM (active)
73 | Cc1nnc(-c2ccccc2C(C)C)nc1NCc1ccc(-c2cccnc2)cc1 | 101% (inactive) | 
74 | N#Cc1ccc(-c2ccc(C3Nc4ccccc4C(=O)N3O)o2)cc1 (stereo not given) |  | 1.26 µM (active)
75 | Fc1cc(Nc2nc(-c3ccncc3)nc3ccccc23)ccc1N1CCCCC1 | 3.37% (inactive) | 
76 | Cc1cc2c(s1)c1cnn(Cc3c(Cl)ccc(C)c3F)c(=O)c1n2C | -14.1% (inactive) | 
77 | O=C(C1CCN(c2nc(-c3ccc(Br)cc3)cs2)CC1)N1CCNCC1 | -4.06% (inactive) | 
78 | COc1ccc(C2Nc3ccccc3C(=O)N2CCO)cc1COc1ccc(NC(C)=O)cc1 (stereo not given) | 9.11% (inactive) | 
79 | CC(=O)N(C(C)=O)n1c(C)nc2sc3c(c2c1=O)CCNC3 | -16.9% (inactive) | 
80 | CCC(=O)C1CCCN(C(=O)CC(c2ccc3c(c2)OCO3)c2c(O)cc(OC)cc2OC)C1 (stereo not given) | -2.26% [at 114 µM] (inactive) | 

— PubChem BioAssay (NCATS)
